Laboratory results: PubChem BioAssay
The source made the active and inactive calls.

Tests used:
[1] = optical density shifts of acrAB sulA E. coli – strain DRC41, OD650, 48 h, E. coli filamentation inducer project, primary screen (AID 1152); conditions: higher = more signal, called active from +8 up or from −8 down;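 note: E. coli MC1000 strain DRC41 lacking acrAB efflux pump and sulA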
[2] = probe aLefty1 binding on compound microarray – biochemical, small-molecule microarray, 635/667 nm fluorescence, primary screen (AID 1153); conditions: higher = more signal;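 note: score merges spot fluorescence with signal-to-noise ratio from the scanned slide images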
[3] = plasmodial surface anion channel blockers, osmotic lysis – cell-based, P. falciparum Indochina, OD700, 1 h, primary screen (AID 1154); conditions: P. falciparum Indochina infected RBC osmotic lysis, higher = more signal, called active from +8 up or from −8 down
[4] = plasmodial surface anion channel blockers, osmotic lysis – cell-based, P. falciparum Indochina, OD700, 2 h, primary screen (AID 1155);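 note: lysis reports solute entry through the parasite surface anion channel PSAC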; conditions: P. falciparum Indochina infected erythrocytes, higher = more signal, called active from +8 up or from −8 down
[5] = changes in parasitized red cell lysis, either direction – P. falciparum Indochina, OD700, 3 h, PSAC antagonist project, primary screen (AID 1156); conditions: P. falciparum-infected erythrocytes, osmotic lysis, higher = more signal, called active from +8 up or from −8 down
[6] = plasmodial surface anion channel blockers, osmotic lysis – cell-based, P. falciparum Indochina, OD700, 18 h, primary screen (AID 1157); conditions: P. falciparum Indochina infected erythrocytes, osmotic lysis OD700, 18 h; higher = more signal, called active from +8 up or from −8 down
[7] = S6 kinase pathway phospho-S6 level changes – cell-based, A549, cytoblot, luminescence, serum-stimulated, primary screen (AID 1158); conditions: 5 h, higher = more signal;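 note: serum-stimulated A549 lung adenocarcinoma cells; signal is phosphorylated S6 detected by cytoblot immunostaining with HRP secondary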
[8] = biological target: NADPH oxidase 2 (Homo sapiens) (UniProt P04839); experiment: compounds shifting NOX2 Amplex Red fluorescence – cell-based, HEK293-NOX2, PMA-stimulated, NOX inhibitor project, primary screen (AID 1159); conditions: 45 min, higher = more signal, called active from +8 up or from −8 down; note: test concentration not given here
[9] = biological target: NADPH oxidase 4 (Homo sapiens) (UniProt Q9NPH5); experiment: compounds shifting NOX4 Amplex Red fluorescence – cell-based, HEK293-NOX4, tetracycline-induced, NOX inhibitor project, primary screen (AID 1160); conditions: HEK293-NOX4, Amplex Red H2O2 fluorescence, 45 min; higher = more signal, called active from +8 up or from −8 down
[10] = biological target: NADPH oxidase 5 (Homo sapiens) (UniProt Q96PH1); experiment: compounds shifting NOX5 Amplex Red fluorescence – cell-based, HEK293-NOX5, NOX inhibitor project, primary screen (AID 1161); conditions: HEK293-NOX5, ionomycin, 45 min, higher = more signal
[11] = compound effects on lung adenocarcinoma cell viability – A549, calcein-AM fluorescence, 48 h, basal, profiling panel (AID 1162); conditions: higher = more signal; note: test concentration not given here
[12] = compound effects on differentiated 3T3-L1 adipocyte viability – cell-based, 3T3-L1 adipocytes, calcein-AM fluorescence, 48 h, basal, profiling panel (AID 1163); conditions: 3T3-L1 adipocytes viability, higher = more signal; note: test concentration not given here
[13] = compound effects on hepatocellular carcinoma cell viability – HepG2, calcein-AM fluorescence, 48 h, basal, profiling panel (AID 1164); conditions: higher = more signal; note: test concentration not given here
[14] = compound effects on multiple myeloma cell viability – MM1S, calcein-AM fluorescence, 48 h, basal, profiling panel (AID 1165); conditions: higher = more signal; note: test concentration not given here
[15] = calcein-AM signal in unstimulated myeloma cells – cell-based, calcein-AM fluorescence, 48 h, PK04 Diversity Set, profiling panel (AID 1166); conditions: RPMI8226 myeloma viability, higher = more signal;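 note: cells grown under basal conditions without added stimulus; test concentration not given here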
[16] = JC-1 mitochondrial signal, unstimulated HepG2 cells – cell-based, JC-1 fluorescence, 24 h, 100 nL compound, profiling panel (AID 1167); conditions: HepG2 mitochondrial potential, higher = more signal; note: test concentration not given here
[17] = JC-1 mitochondrial signal, unstimulated adipocytes – cell-based, JC-1 fluorescence, 3T3-L1 adipocytes, 24 h, 100 nL compound, profiling panel (AID 1168); conditions: JC-1 mitochondrial fluorescence, higher = more signal, called active from +8 up or from −8 down; note: test concentration not given here
[18] = JC-1 mitochondrial signal, unstimulated myeloma cells – cell-based, JC-1 fluorescence, RPMI8226, 24 h, 100 nL compound, profiling panel (AID 1169); conditions: JC-1 mitochondrial potential fluorescence, higher = more signal; note: test concentration not given here
[19] = JC-1 mitochondrial signal, unstimulated MM1S myeloma – cell-based, JC-1 fluorescence, 24 h, 100 nL compound, profiling panel (AID 1170); conditions: MM1S mitochondrial potential, higher = more signal; note: test concentration not given here
[20] = resazurin metabolic signal in A549 cells – cell-based, resazurin fluorescence, 24 h, PK04 Diversity Set, profiling panel (AID 1171); conditions: A549 viability, higher = more signal, called active from +8 up or from −8 down; note: test concentration not given here

NADPH oxidase 2 (Homo sapiens), sequence (P04839 whole entry, looked up): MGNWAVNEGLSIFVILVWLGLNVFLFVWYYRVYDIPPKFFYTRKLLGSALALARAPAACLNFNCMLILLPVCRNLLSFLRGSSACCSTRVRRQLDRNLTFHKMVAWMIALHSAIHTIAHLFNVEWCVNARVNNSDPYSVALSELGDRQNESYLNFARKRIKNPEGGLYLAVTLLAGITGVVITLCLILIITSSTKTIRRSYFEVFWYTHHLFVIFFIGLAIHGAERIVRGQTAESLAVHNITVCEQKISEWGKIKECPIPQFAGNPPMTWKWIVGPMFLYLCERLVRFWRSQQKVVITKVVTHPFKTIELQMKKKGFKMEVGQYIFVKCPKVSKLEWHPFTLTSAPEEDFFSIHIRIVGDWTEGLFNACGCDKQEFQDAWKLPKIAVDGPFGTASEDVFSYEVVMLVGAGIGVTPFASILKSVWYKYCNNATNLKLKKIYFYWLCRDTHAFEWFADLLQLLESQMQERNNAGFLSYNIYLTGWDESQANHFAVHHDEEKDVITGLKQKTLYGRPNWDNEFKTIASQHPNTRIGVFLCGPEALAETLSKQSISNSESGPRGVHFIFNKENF
NADPH oxidase 4 (Homo sapiens), sequence (Q9NPH5 whole entry, looked up): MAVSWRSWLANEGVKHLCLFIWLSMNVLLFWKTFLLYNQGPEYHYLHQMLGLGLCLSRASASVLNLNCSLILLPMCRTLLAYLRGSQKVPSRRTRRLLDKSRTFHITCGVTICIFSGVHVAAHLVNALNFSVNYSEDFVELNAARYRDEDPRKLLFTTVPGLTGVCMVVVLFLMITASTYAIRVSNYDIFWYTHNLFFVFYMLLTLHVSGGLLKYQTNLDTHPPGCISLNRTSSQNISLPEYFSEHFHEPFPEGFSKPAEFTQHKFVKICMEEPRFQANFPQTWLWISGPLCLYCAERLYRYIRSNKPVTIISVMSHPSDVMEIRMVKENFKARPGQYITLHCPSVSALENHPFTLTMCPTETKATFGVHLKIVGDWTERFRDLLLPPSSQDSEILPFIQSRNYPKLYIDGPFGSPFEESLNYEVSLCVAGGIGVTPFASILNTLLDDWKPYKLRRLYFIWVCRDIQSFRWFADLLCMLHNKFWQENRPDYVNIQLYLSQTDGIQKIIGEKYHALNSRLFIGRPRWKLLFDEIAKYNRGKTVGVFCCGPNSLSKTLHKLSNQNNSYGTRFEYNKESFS
NADPH oxidase 5 (Homo sapiens), sequence (Q96PH1 whole entry, looked up): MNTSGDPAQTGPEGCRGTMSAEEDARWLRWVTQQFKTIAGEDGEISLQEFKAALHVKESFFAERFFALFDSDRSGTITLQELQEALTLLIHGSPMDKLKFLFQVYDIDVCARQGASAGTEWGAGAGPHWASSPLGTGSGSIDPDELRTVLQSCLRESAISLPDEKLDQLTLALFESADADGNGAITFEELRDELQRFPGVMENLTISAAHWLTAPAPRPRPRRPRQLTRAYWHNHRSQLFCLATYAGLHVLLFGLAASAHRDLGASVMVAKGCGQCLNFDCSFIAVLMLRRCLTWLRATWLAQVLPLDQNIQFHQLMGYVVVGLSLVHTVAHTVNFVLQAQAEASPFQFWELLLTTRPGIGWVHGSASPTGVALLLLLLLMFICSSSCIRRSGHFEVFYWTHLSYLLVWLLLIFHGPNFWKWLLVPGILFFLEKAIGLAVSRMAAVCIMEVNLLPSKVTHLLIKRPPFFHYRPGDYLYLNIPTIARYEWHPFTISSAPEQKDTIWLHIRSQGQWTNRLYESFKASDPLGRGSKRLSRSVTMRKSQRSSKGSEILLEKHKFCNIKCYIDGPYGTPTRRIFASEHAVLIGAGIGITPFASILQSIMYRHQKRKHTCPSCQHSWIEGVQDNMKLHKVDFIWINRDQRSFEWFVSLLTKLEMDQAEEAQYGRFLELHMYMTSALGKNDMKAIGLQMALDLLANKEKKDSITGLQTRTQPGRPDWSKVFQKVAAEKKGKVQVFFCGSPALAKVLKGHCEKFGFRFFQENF

Row | Compound | z-score [1] | composite z-score [2] | z-score [3] | z-score [4] | z-score [5] | z-score [6] | z-score [7] | z-score [8] | z-score [9] | z-score [10] | z-score [11] | z-score [12] | z-score [13] | z-score [14] | z-score [15] | z-score [16] | z-score [17] | z-score [18] | z-score [19] | z-score [20]
1 | O=C1O[C@H](c2ccccc2)[C@H](c2ccccc2)N2[C@H]1[C@@H](C(=O)Nc1nc3ccccc3s1)[C@]1(C(=O)Nc3ccccc31)[C@H]2c1ccc(O)cc1 | -0.626 (inactive) | -0.294 | 1.53 (inactive) | 2.51 (inactive) | 0.486 (inactive) | 1.69 (inactive) | 0.192 | 0.844 (inactive) | 0.479 (inactive) | 0.201 | -0.167 | 0.657 | -1.99 | -3.38 | -4.51 | -3.78 | 0.032 (inactive) | -1.12 | -0.564 | -0.358 (inactive)
2 | O=C/C=C/c1ccc2c(c1)OCO2 | 0.586 (inactive) | -0.205 | -0.448 (inactive) | -1.11 (inactive) | 0.321 (inactive) | -2.47 (inactive) | 1.25 | -0.41 (inactive) | -0.502 (inactive) | 0.961 | 0.115 | 0.327 | 0.782 | -0.251 | 0.658 | 1.4 | -0.0743 (inactive) | 0.365 | 0.386 | -0.362 (inactive)
3 | NC(=O)NCC#Cc1ccc2c(c1)[C@]1(C(=O)N2)[C@H](C(=O)N2CCCCCCC2)[C@H]2C(=O)O[C@H](c3ccccc3)[C@H](c3ccccc3)N2[C@@H]1c1ccc(OCCO)cc1 | -0.518 (inactive) | 1.4 | 2.66 (inactive) | 0.66 (inactive) | 0.391 (inactive) | 0.286 (inactive) | -0.378 | 1.35 (inactive) | -1.11 (inactive) | -0.67 | -0.0962 | -0.15 | -1.09 | -0.682 | -0.365 | -1.79 | -2.9 (inactive) | -0.165 | -0.781 | -0.316 (inactive)
4 | C[C@]1(C(=O)NCc2ccccc2)c2ccccc2C(=O)N(Cc2cc(F)cc(C(F)(F)F)c2)[C@H]1c1ccc(CO)cc1 | 0.537 (inactive) | -0.101 | 5.2 (inactive) | 1.01 (inactive) | 1.12 (inactive) | 0.38 (inactive) | -0.239 | -1.29 (inactive) | 0.26 (inactive) | -0.151 | 0.179 | -0.628 | 1.11 | 0.304 | 0.411 | 2.16 | 0.41 (inactive) | 0.714 | -0.765 | -0.375 (inactive)
5 | C=CC[C@@]1(C(=O)NCC(O)CO)N=C(c2ccc(OCCCO)cc2)O[C@@H]1c1ccccc1N=[N+]=[N-] (stereo not given in full) | 1 (inactive) | 0.18 | 34.8 (active) | 27.8 (active) | 3.23 (inactive) | 6.75 (inactive) | 1.58 | -2.45 (inactive) | 0.918 (inactive) | -2.74 | -0.112 | 1.37 | -0.805 | -0.494 | -1.14 | 0.582 | -0.343 (inactive) | -0.164 | -1.17 | 0.695 (inactive)
6 | CN(C)CCCCCCNC(=O)[C@H]1C[C@H]2C(=O)N[C@@H](CCCCN)C(=O)N2[C@H]1c1ccc(O)cc1 | -0.261 (inactive) | 2.82 | -0.294 (inactive) | 0.155 (inactive) | -0.844 (inactive) | 0.303 (inactive) | 0.169 | 0.418 (inactive) | -0.145 (inactive) | 0.887 | -0.466 | 0.71 | 0.266 | -1.05 | -0.0908 | 0.758 | -0.935 (inactive) | -0.773 | 0.237 | 0.283 (inactive)
7 | [N-]=[N+]=NCc1ccccc1[C@H]1OC(c2ccc(OCCCO)cc2)=N[C@@]1(CCS(=O)(=O)c1ccccc1)C(=O)N1CCOCC1 | -0.0978 (inactive) | 1.08 | 24.4 (active) | 9.51 (active) | 1.76 (inactive) | 0.885 (inactive) | -0.362 | 1.24 (inactive) | 2.19 (inactive) | 1.98 | 1.91 | 0.831 | 1.01 | -0.921 | 0.695 | -1.05 | 0.455 (inactive) | -0.507 | -0.877 | 0.388 (inactive)
8 | COc1ccccc1CN1C(=O)c2ccccc2[C@@H](C(=O)NCCN2CCOCC2)[C@@H]1c1ccc(CO)cc1 | -0.0157 (inactive) | -0.211 | 2.67 (inactive) | 0.0298 (inactive) | 1.56 (inactive) | 0.695 (inactive) | 0.513 | 1.26 (inactive) | -0.65 (inactive) | -2.47 | 0.61 | 0.0251 | 0.556 | -0.231 | -0.55 | 2.15 | 0.364 (inactive) | 0.711 | -0.691 | 1.33 (inactive)
